# Assay results taken from PubChem BioAssay (NCATS).
# Inconclusive results are not listed. A number with no mark means an inactive call. Calls come from the whole dose curve; as a rule, active = well fitted inhibition curve with a large enough effect; inconclusive = small, poorly fitted or top-dose-only effect, or effect the other way; inactive = flat fitted curve, though single readings scatter.
# Target: ATP-dependent 6-phosphofructokinase (Trypanosoma brucei brucei) (UniProt O15648)
# Assay: qHTS Assay to Find Inhibitors of T. brucei phosphofructokinase: hit validation (AID 492961);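 note: luminescence reports ADP formed as PFK phosphorylates fructose-6-phosphate with ATP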
# Details: T. brucei PFK, ADP-Glo luminescence; series mostly up to 51.4 µM; activity change, negative = inhibition: at the top concentration
# Description: NIH Molecular Libraries Probe Production Network [MLPCN] NIH Chemical Genomics Center [NCGC] Grant: 1 R03 MH092153-01 PI Name: Malcolm Walkinshaw, University of Edinburgh NCGC Assay Overview: Various species of the protozoan family Trypanosomatidae are responsible for a range of serious human diseases in tropical and subtropical areas of the world. […] Many of the disorders caused by trypanosomatids are fatal if left untreated, but most currently used drugs are inefficient and toxic. […] Oxidative metabolism involving the mitochondrial tricarboxylic acid cycle and oxidative phosphorylation are repressed in these parasites, and recent RNA interference (RNAi) experiments have shown that even partial depletion of certain individual glycolytic enzymes can lead to the death of cultured parasites. One such glycolytic enzyme, phosphofructokinase (PFK), catalyzes the formation of fructose-1,6-bisphosphate (F1,6BP) and ADP from fructose-6-phosphate (F6P) and ATP, and in many metabolic circumstances makes an important contribution to the control of flux through the glycolytic pathway. As a specific glycolytic target, PFK is particularly attractive as it catalyzes the first irreversible step in glycolysis, and structural and kinetic studies have shown very substantial and essential differences from corresponding host enzymes, allowing for the discovery of parasite-selective inhibitors. The goal of this screen is to find small-molecule inhibitors of T. brucei PFK using a biochemical assay that measures PFK activity as a function of ADP production. A luminescence-based assay for T. brucei PFK activity has been developed which uses luciferase to detect production of ADP. Traditional luciferase-based nucleotide detection reagents rely on ATP production as a direct substrate for the luciferase reaction; however, PFK catalyzes the transfer of a phosphate from ATP to F6P, resulting in the net depletion of ATP. To directly measure the ADP product of the PFK reaction, we used the ADP-Glo detection kit (Promega), which utilizes two separate reactions to 1) deplete all remaining uncatalyzed ATP and 2) convert all remaining ADP to ATP, which is then detected through a traditional luciferase-coupled reaction. Compounds were screened as a concentration-titration series that ranged from 57 uM to 0.7 nM.
# NCGC Assay Protocol Summary: Substrate buffer was dispensed into white, solid 1536-well plates at 3uL/well in 0.1M triethanolamine (TEA) buffer, pH 8.0, containing final concentrations of 5 mM MgCl2, 0.01% Tween20, 0.5 mM fructose-6-phosphate (F6P) and 0.1mM ATP. Then, 23 nL of compounds or DMSO were delivered to each well using a pin tool. One uL T. brucei PFK (0.1M TEA, 0.01% Tween20, 0.1% bovine serum albumin (BSA) and 1.25nM PFK, final concentrations) was then dispensed, and plates were incubated at room temperature for 45 min. The luminescent detection reagent, ADP-Glo (Promega), was then added in two steps: the first reagent, ADP-Glo (which converts remaining uncatalyzed ATP), was added at 2.5uL/well and incubated for ten minutes at room temperature, and the second component, Kinase Detection reagent (which converts ADP to ATP as a substrate for luciferase-based luminescence), was added immediately after at 5uL/well, followed by one final ten minute room temperature incubation. The plates were measured on a ViewLux plate reader for luminescent signal using a clear filter with a one second exposure. The %Activity was determined from the corrected luminescence values. As no specific T. brucei PFK inhibitors have been identified in the literature, 1x (1.25nM) and 0x PFK enzyme controls (untreated) were included to normalize %Activity of identified inhibitors; 0x enzyme values corresponded to 100%Activity (full inhibition), while 1x PFK enzyme values were used to normalize 0%Activity (no inhibition). Concentration-response curves were fitted to the signals arising from the resulting luminescence. […]
# ATP-dependent 6-phosphofructokinase (Trypanosoma brucei brucei), sequence (O15648 whole entry, looked up): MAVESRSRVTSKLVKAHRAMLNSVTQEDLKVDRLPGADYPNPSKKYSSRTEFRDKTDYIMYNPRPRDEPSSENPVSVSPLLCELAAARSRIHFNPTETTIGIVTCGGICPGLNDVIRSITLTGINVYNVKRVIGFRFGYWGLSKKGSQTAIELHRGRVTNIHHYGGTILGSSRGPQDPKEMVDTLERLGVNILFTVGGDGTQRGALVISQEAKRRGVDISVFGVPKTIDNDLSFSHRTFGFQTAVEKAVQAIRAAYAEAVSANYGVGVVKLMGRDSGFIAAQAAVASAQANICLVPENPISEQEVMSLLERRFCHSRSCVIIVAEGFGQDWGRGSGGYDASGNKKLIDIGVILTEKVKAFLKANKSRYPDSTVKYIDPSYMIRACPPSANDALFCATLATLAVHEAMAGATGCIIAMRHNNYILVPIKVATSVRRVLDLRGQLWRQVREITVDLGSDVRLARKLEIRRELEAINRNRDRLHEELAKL
row,SMILES,"activity change, negative = inhibition"
1,CCN1CCC[C@H]1CNC(=O)c1c(O)c(Cl)cc(Cl)c1OC,0.0972%
2,COC(=O)C1=C(C)NC(C)=C(C(=O)OC(C)(C)CN(C)CCC(c2ccccc2)c2ccccc2)C1c1cccc([N+](=O)[O-])c1 (stereo not given),3.21%
3,CC(C(=O)O)c1ccc(CC2CCCC2=O)cc1 (stereo not given),-2.38%
4,C[N+](C)(C)CCOC(N)=O,5.92%
5,Nc1ncn([C@@H]2O[C@H](CO)[C@@H](O)[C@H]2O)c(=O)n1,-3.92%
6,NC(=Nc1ccccc1)Nc1ccccc1,4.86%
7,CCN(CC)CCOCCOC(=O)C1(c2ccccc2)CCCC1,-5.96%
8,C[N+](C)(C)CCOC(=O)CCC(=O)OCC[N+](C)(C)C,7.66%
9,CN(C)CC[C@@H](c1ccc(Br)cc1)c1ccccn1,-5.23%
10,CC(=O)[C@]1(O)Cc2c(O)c3c(c(O)c2[C@@H](O[C@H]2C[C@H](N)[C@H](O)[C@H](C)O2)C1)C(=O)c1ccccc1C3=O,17.7%
11,CCCCOCCOCCOCc1cc2c(cc1CCC)OCO2,1.08%
12,Cc1ccc(=O)n(-c2ccccc2)c1,2.03%
13,CN(C(=O)CCCOc1ccc2[nH]c(=O)ccc2c1)C1CCCCC1,3.51%
14,CN(C)CCCN1c2ccccc2Sc2ccccc21,2.62% [at 24.3 µM]
15,CCO/C([O-])=N/c1c[n+](N2CCOCC2)no1,-0.95% [at 24.3 µM]
16,CC(N=C(NC#N)Nc1ccncc1)C(C)(C)C (stereo not given),12.1%
17,O=C(CCCN1CCC(O)(c2cccc(C(F)(F)F)c2)CC1)c1ccc(F)cc1,19.1%
18,CN(C)C(=O)Oc1ccc[n+](C)c1,0%
19,CCN(CC)CCNC(=O)c1ccc(NC(C)=O)cc1,-2.53%
20,CCN1CCc2nc(N)oc2CC1,-6.42%

row,SMILES,"activity change, negative = inhibition"
1,COCC(=O)O[C@]1(CCN(C)CCCc2nc3ccccc3[nH]2)CCc2cc(F)ccc2[C@@H]1C(C)C,-6.05%
2,CCNC(=O)N1CCN(CCCC(c2ccc(F)cc2)c2ccc(F)cc2)CC1,0%
3,NC1=NCC2c3ccccc3Cc3ccccc3N12 (stereo not given),-0.0748%
4,O=C(O)CN(CCOCCOCCN(CC(=O)O)CC(=O)O)CC(=O)O,-1.91%
5,NC(=O)c1cn(Cc2c(F)cccc2F)nn1,-1.94%
6,CC(C)[N+](C)(CCOC(=O)C1c2ccccc2Oc2ccccc21)C(C)C,-1.1%
7,O=C(O)CP(=O)(O)O,6.69%
8,CN(C)CCN(Cc1cccs1)c1ccccn1,-3.79%
9,CC(C)NNC(=O)c1ccncc1,1.03%
10,CC[N+](C)(C)c1cccc(O)c1,6.54% [at 24.3 µM]
11,CN(C)CCCN1c2ccccc2Sc2ccc(C(F)(F)F)cc21,8.81%
12,CNCCCN1c2ccccc2CCc2ccccc21,-1.91% [at 24.3 µM]
13,CCCC(C(=O)OCCN(CC)CC)(c1ccccc1)c1ccccc1,0.451%
14,CCc1cccc(N(C)C(N)=Nc2cccc3ccccc23)c1,-3.2%
15,CCOC(=O)C1=C(C)NC(C)=C(C(=O)OC)C1c1cccc(Cl)c1Cl (stereo not given),-3.48%
16,COc1cc2c(cc1OC)-c1cc(=Nc3c(C)cc(C)cc3C)n(C)c(=O)n1CC2,-0.712%
17,NC(=O)c1ncn([C@@H]2O[C@H](CO)[C@@H](O)[C@H]2O)c1O,-1.13%
18,NCCCNCCSP(=O)(O)O,2.41%
19,OCCN1CCN(CCCN2c3ccccc3C=Cc3ccccc32)CC1,6.5%
20,Cc1nc2sccn2c(=O)c1CCN1CCC(=C(c2ccc(F)cc2)c2ccc(F)cc2)CC1,16.3%
